# The full list was thinned out, with hits kept by preference.
# Dicer processing = inhibitors of human Dicer processing of pre-microRNA; cat-ELCCA pre-miR-21 Dicer processing, chemiluminescence; active compounds read high; z-score at 25 µM; 6% of 47,000 active; in the data active = z-score above about 3, passing the limit was not always enough;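 note: plate controls were vehicle for no effect and no enzyme for full effect; higher signal means more uncleaved substrate so more Dicer inhibition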
# * = called active by the depositor.
SMILES,Dicer processing
N#Cc1c(-c2ccccc2)nc(N/N=C/c2cccs2)[nH]c1=O,3.8*
CC1CC(=O)C2=C(C1)Nc1ncnn1C2c1ccccc1 (stereo not given),4.6*
CCOC(=O)Cn1c(=O)n(-c2ccc(Cl)cc2)c(=O)c2cc(-c3ccccc3)sc21,0.05
CC1(C)CC(=O)c2cc3c(N)c(C(=O)c4ccc(F)cc4)sc3nc2C1,0.41
CN1CCN(CC(=O)N2CCc3ccccc32)CC1,1.6
O=C(NC1CCCCC1)C1c2ccccc2Oc2ccccc21,0.78
O=C(c1ccc(Cl)cc1)n1c(=O)oc2ccccc21,1.3
CSc1nnc2c(n1)OC(c1ccc(Br)cc1)Nc1ccccc1-2 (stereo not given),5.4*
CC(C)OC(=O)C(C)Oc1ccc2c(=O)c(Oc3ccccc3Br)coc2c1 (stereo not given),-0.2
Cc1cc(C)cc(NC(=O)N(CCC(=O)O)Cc2ccccc2)c1,-0.25
Nc1cc(=O)[nH]c2nnc(SCc3cccc(Oc4ccccc4)c3)n12,2.8
O=C(Cn1nc(-c2ccc(Br)cc2)c2ccccc2c1=O)c1ccccc1,-1.1
COc1ccc(N2C(=O)C3C4c5ccccc5C(c5ccccc54)C3C2=O)cc1 (stereo not given),1.5
Cc1ccc2ccc(C(Nc3ccccn3)c3ccc(Cl)cc3)c(O)c2n1 (stereo not given),4.8*
CC(C)CSc1nnc2[nH]c(=O)cc(N)n12,2.4
CCCOC(=O)C1=C(C)NC2=C(C(=O)CCC2)C1c1ccccc1Br (stereo not given),0.42
Cc1nn(-c2ccccc2)nc1C(=O)Nc1cccnc1Oc1ncnc2cc(Cl)ccc12,1.2
Cc1ccc2oc(-c3ccc(Br)cc3)cc(=O)c2c1,0.77
CCOc1ccc(C2C3=C(CC(C)(C)CC3=O)Nc3cc4c(cc32)OCO4)cc1 (stereo not given),2.9
COc1ccc(-c2c(C)nn3c(C)cc(C)nc23)cc1OC,4.8*
CC(C)c1ccc(N2C(=O)/C(=C/N(C)C)SC2=S)cc1,0.36
CNC(=S)NNC(=O)c1cnccc1C(F)(F)F,0.46
Cc1nn(-c2ccccc2)cc1/C=N/NC(=O)Cn1nc2n(c1=O)-c1ccccc1SC2,1.4
COc1ccc(C2C(C(=O)c3ccco3)=C(O)C(=O)N2c2nnc(C)s2)cc1OC (stereo not given),0.56
CSc1nc2c(Cl)cccc2c2c1c(=O)n(Cc1ccc(Cl)cc1)n2C,0.65
SMILES,Dicer processing
CN(C)c1nc(C(=O)O)nc(N2CCOCC2)n1,3.4*
CC(C)(C)NCC(O)Cn1c2ccccc2c2ccccc21 (stereo not given),0.67
Cc1c(CNC(=O)c2cnn3c(C(F)(F)F)cc(-c4ccc(Br)cc4)nc23)cnn1C,2
O=C(CSC(=S)N1CCOCC1)c1ccc(Cl)cc1,-1.3
Oc1ccccc1-c1nc(/C=C/c2ccc(Cl)cc2)no1,6.7*
Cc1ccc2ccc(C(Nc3ccccn3)c3ccc(Br)cc3)c(O)c2n1 (stereo not given),5.7*
CC1=C(C(=O)OCC2CCCO2)C(c2cccc(Br)c2)C2=C(CC(C)(C)CC2=O)N1 (stereo not given),0.65
O=C1CC(c2cccc3ccccc23)Sc2nc(-c3ccccc3)nn21 (stereo not given),4.4*
CN(CCc1ccccn1)C(=O)Nc1ccccc1,41
CCOC(=O)c1cnc2c(-c3ccccc3)c(C(F)(F)F)sc2c1OCC,-0.56
Cc1ccc2oc(C(F)(F)F)cc(=O)c2c1,3.5*
COc1ccc(C2Oc3ccccc3C3CC(c4ccccc4O)=NN32)c(OC)c1 (stereo not given),5.6
O=C1NC(=S)/C(=C/c2ccccc2O)S1,-1.5
COCCCNC1=C(C#N)C(=O)NC(c2ccc(O)c(OC)c2)S1 (stereo not given),1.3
COCCOC(=O)C1=C(C)NC2=C(C(=O)CC(C)(C)C2)C1c1coc2ccccc2c1=O (stereo not given),-0.44
CCOC(=O)c1c(NC(=O)CC)sc2c1CCC2,1.4
COC(=O)C/C(=N/NC(=O)c1cc([N+](=O)[O-])ccc1N)C(=O)OC,0.65
CCOC(=O)C1CCN(C(=O)c2cc(C)nn2C(C)(C)C)CC1,0.75
O=C(COC(=O)c1cc2ccccc2cc1OC(=O)c1ccc(Cl)cc1)c1ccc(Cl)cc1,1
Cn1c2c(c(=O)n(C)c1=O)C(c1ccc(Br)cc1)C1=C(N2)c2ccccc2C1=O (stereo not given),-0.07
CCCCCSc1nncc(=O)[nH]1,4.2*
Clc1ccc(-c2nnc3sc(-c4cccs4)nn23)cc1,0.22
Cc1cc(C)n(CC(O)c2ccccc2)n1 (stereo not given),2.1
C/C(=N\N=C(/C)c1ccccc1)c1ccccc1,0.22
CCCC(=O)N(c1ccc2oc(=O)sc2c1)S(=O)(=O)c1cccs1,-1.1
SMILES,Dicer processing
OC1(c2ccccc2)CCC2C1CCC2(O)c1ccccc1 (stereo not given),0.4
c1ccc(C2Nc3cccc4cccc(c34)N2)cc1,6.2*
COC(=O)c1cnn(-c2c(Cl)cc(Cl)cc2Cl)c1C(OC)OC,-1.1
c1ccc2[nH]c(Sc3ncnc4sc5c(c34)CCCC5)nc2c1,-0.78
COc1ccc2sc(C)[n+](CC(O)CS(=O)(=O)[O-])c2c1 (stereo not given),-4.3
CC(=O)c1sc(N2CCOCC2)nc1C,-0.85
CCn1c(-c2cccs2)n[nH]c1=S,1.6
O=C(Oc1c(-c2ccccc2)c(=O)n2c3c(cccc13)CCC2)c1cccs1,-1
Cc1ccc(/C(O)=C2/C(=O)C(=O)N(CCCN3CCOCC3)C23C(=O)N(C)c2ccccc23)cc1F (stereo not given),-3.9
COc1ccc(NC(=S)NCCNC(=O)OC(C)(C)C)c(OC)c1,-1.5
CCOC(=O)C(=CNc1cc(C(F)(F)F)ccc1F)C(=O)OCC,0.7
C=CCn1c(SCC(=O)OCC)nc2c(c1=O)C1(CCCC1)Cc1ccccc1-2,0.86
Cc1ccc(C(=O)/C=C/Sc2nc3cc(Cl)ccc3s2)cc1,0.77
Cc1cc(F)ccc1S(=O)(=O)Nc1c(C)n(C)n(-c2ccccc2)c1=O,-0.46
O=C(Nc1ccc(OC(=O)N(c2ccccc2)c2ccccc2)cc1)N1CCOCC1,3.9*
Clc1ccccc1-c1cc2ccccc2[nH]1,4*
O=C(Nc1ccc(Cl)cc1)Nc1nnc(C(F)(F)F)s1,-1
COc1ccc(C2C3=C(CC(C)(C)CC3=O)Nc3cc4c(cc32)OCO4)cc1 (stereo not given),6.2*
NC(=S)CS(=O)(=O)Cc1ccco1,16
COc1ccc(OC)c(Nc2nc3nonc3nc2Nc2cccc(Br)c2)c1,2
N#CC1=C(O)Cn2c1nc(=O)c1ccccc12,0.08
Cc1nnc(SCc2nc(-c3ccc(Cl)cc3)no2)n1-c1ccccc1,0.62
Cc1ccc(-c2nnc3c4ccccc4c(C)nn23)cc1S(=O)(=O)NCCN1CCOCC1,2.7
O=C1/C(=C/c2ccccc2Cl)CS/C1=C/c1ccccc1Cl,0.11
C=CCn1c(SCC(C)=O)nnc1-c1ccc2ncccc2c1,-1.5
O=C1Sc2ccc(S(=O)(=O)Nc3ccc(F)cc3)c3cccc1c23,3.5*
O=C1CSC(=Nc2ccccc2F)N1c1ccccc1F,-0.25
Cc1ccc(-c2n[nH]c(=O)c3ccccc23)cc1,-0.19
